Screening results deposited in PubChem BioAssay by National Center for Advancing Translational Sciences (NCATS).
Cycloheximide cs – counter-screen hit for Shiga toxin inhibitors, cycloheximide; cell reporter, cycloheximide protein synthesis inhibition counterscreen; max response, %; 300,000 compounds, 12% hits; in the data active = max response mostly above about 13%, no sharp cut-off; inactive = mostly below about 14%; also: read at 38.3 µM for the half of the compounds with a filed dose; 0% is about no effect
AmpC detergent – AmpC beta-lactamase inhibition with detergent present. P00811. AmpC hydrolysis of nitrocefin, absorbance 480 nm, 0.01% Triton. Potency, µM (doses to about 114 µM), for inactives: at the highest dose activity change, negative = inhibition, usual class: inhibitors. 370,000 compounds, 0.041% hits;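 also: potency is read from the fitted curve at half-maximal effect; 0% = no-compound wells and -100% = no-enzyme wells; nearly all actives have a fitted effect of over 25% in size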
Target sequence (P00811 whole entry, looked up): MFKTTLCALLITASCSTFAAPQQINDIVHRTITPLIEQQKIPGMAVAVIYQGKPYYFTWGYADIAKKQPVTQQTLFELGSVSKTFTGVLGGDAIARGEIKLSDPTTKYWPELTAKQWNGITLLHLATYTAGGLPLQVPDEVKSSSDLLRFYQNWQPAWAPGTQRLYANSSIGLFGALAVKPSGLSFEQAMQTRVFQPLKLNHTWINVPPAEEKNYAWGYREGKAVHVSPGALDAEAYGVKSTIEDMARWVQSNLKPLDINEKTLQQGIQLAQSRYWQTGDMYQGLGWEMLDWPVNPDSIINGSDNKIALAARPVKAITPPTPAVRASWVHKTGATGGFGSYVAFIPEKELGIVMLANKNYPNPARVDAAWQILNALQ
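AmpC (5.3 nM in the dispensed reagent) in 20 mM phosphate pH 7.0 with 0.01% (detergent screen) or 0.0001% Triton X-100 was preincubated with compounds for 15 min at room temperature. Nitrocefin was then added from an 800 uM solution, and hydrolysis was followed at 480 nm.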
NS1 inh – influenza NS1 inhibition. Potency, µM (doses to about 46.1 µM), inactives show at the top dose activity, positive = more growth. 270,000 compounds, 0.4% hits. AID 2326; calls by dose curve; also: potency is read from the fitted curve at half-maximal effect; actives are rising curves; nearly all actives have a fitted effect of over 50% in size
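Recovery from NS1-induced slow growth read by OD600 in budding yeast switched to galactose assay medium (pH 6.0, -URA) at 1:100 dilution. Compound 23 nl per well; the matching strain lacking NS1 serves as control.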
AmpC no deterg – blocks E. coli AmpC beta-lactamase in detergent-free assay. P00811. AmpC nitrocefin hydrolysis, absorbance 480 nm, 0.0001% Triton. Potency, µM (titrated, usually from 57.1 µM), for the others: top-dose activity change, negative = inhibition, most hits filed as inhibitors. 330,000 compounds, 0.52% hits;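 also: potency is read from the fitted curve at half-maximal effect; plate controls were no compound for no effect and no enzyme for full effect; nearly all actives have a fitted effect of over 20% in size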
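AmpC (5.3 nM in the dispensed reagent) in 20 mM phosphate pH 7.0 with 0.01% (detergent screen) or 0.0001% Triton X-100 was preincubated with compounds for 15 min at room temperature. Nitrocefin was then added from an 800 uM solution, and hydrolysis was followed at 480 nm.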
Shiga inhibitor – inhibitors of Shiga toxin in Vero cells. 290,000 compounds, 9.2% hits. AID 2315. Vero cells, Shiga toxin protein synthesis inhibition reporter. inhibition, % at 38.7 µM; in the data active = inhibition mostly above about 28%, no sharp cut-off; inactive = mostly below about 43%; also: 0% is about no effect
Active calls of the source: *; ? = inconclusive; nt = no result given; + = active, no number; [ ] = another dose, or the depositor's remark. This is one part of a sample in which hits are shown more often than they occur. Unless noted, calls follow the shape of the dose curve; as a rule, active = well fitted curve in the direction sought with a large enough effect; inconclusive = small, poorly fitted or top-dose-only effect, or another doubt; inactive = no such curve, though single readings can be large; an effect the other way counts as inactive or inconclusive.

SMILES	Cycloheximide cs	AmpC detergent	NS1 inh	AmpC no deterg	Shiga inhibitor
CCc1cc2c(=O)n(-c3ccccc3)cnc2s1	53.5*	?	-16.3%	-8.6%	105.2*
Cn1nccc1C(=O)Oc1ccc(/C=N/NC(=O)c2ccccc2O)cc1	25.4	-4.7%	nt	-37.8%	75.0*
Cc1cc(C)c(C(=O)/C=C/c2ccc3c(c2)OCO3)c(=O)[nH]1	2.7	3.2%	7.4%	4.9%	14.8
O=C(N=Nc1c(O)n(Cc2ccccc2)c2ccccc12)c1ccc(O)cc1	64.4*	?	24.6%	-54.0%	59.6*
CCS(=O)(=O)N1CCC(C(=O)Oc2ccc(C)c(C)c2)CC1	-1.4	?	8.2%	18.3%	-2.5
O=C1CCC(C(=O)N2CCCC2)CN1CCc1cccc(F)c1 (stereo not drawn)	14.1	-14.5%	-3.9%	-12.4%	-7.9
Cc1ccc(C(C(=O)NC2CCCCC2)N(CCCN2CCOCC2)C(=O)c2snc(C(N)=O)c2N)cc1 (stereo not drawn)	1.5	-6.1%	3.7%	80.7%	-13.5
CCc1cccc(NC(=O)Cn2c(=O)n(Cc3ccccc3)c(=O)c3c(C)c(C(=O)N(C)C)sc32)c1	nt	-0.4%	nt	nt	nt
CC(=O)Nc1ccccc1O	-2.9	?	-5.0%	-26.7%	-0.8
O=C(CCS(=O)(=O)c1cc(Br)cc2c1N(C(=O)C1CC1)CC2)NCc1ccc(Cl)cc1	nt	-1.2%	nt	nt	nt
Cc1ccc(OCC(=O)NC2=NCCS2)cc1	24.7*	-6.0%	18.5%	-9.4%	8.2
O=C(CSc1nc2ccccc2s1)Nc1cc(S(=O)(=O)N2CCOCC2)ccc1O	19.7*	?	2.5%	-39.9%	17.3
C=CCn1c(SCC(=O)c2cccs2)nnc1-c1cccc(OC)c1	17.6*	-7.1%	-31.2%	-22.0%	36.7*
CCOc1ccc(CCNC(=O)CCCn2nc(C)c3sc4ccccc4c3c2=O)cc1OCC	nt	-0.2%	nt	nt	nt
CCOc1ccc(-c2nnc(NC(=O)c3ccc(OCC(C)C)c(OC)c3)o2)cc1	25.5*	-2.6%	-18.5%	-8.0%	45.1
O=C(NC(=S)Nc1ccc(CN2CCCCC2)cc1)c1ccco1	10.6	5.3%	5.9%	-27.0%	32.3
Nc1nnc(-c2ccncc2)s1	0.5	?	-3.7%	4.6%	-3.3
O=C(O)c1ccccc1/C=N\N=C1c2ccccc2-c2ccccc21	nt	nt	-19.4%	nt	nt
CC(=O)Nc1ccc(-c2csc(Nc3cc(C)ccn3)n2)cc1	48.6*	1.0%	nt	13.2%	77.9*
O=C(N/N=C/c1cccc([N+](=O)[O-])c1)c1cc(-c2ccccc2)nc2ccccc12	1.2	-5.3%	4.0%	-12.0%	-8.8
CC(=O)Nc1cccc(-c2csc(N)n2)c1	-2.2	-10.1%	5.9%	-14.4%[2.29 µM]	30.5
Clc1cnc(N/N=C/c2cccs2)c(Cl)c1	35.7*	-1.2%	-147.4%	-38.2%	127.9*
COc1ccc(N=Nc2ccc3ccccc3c2)c(O)c1	50.0*	-14.6%	-4.7%	-11.8%	nt
Oc1ccccc1CNc1cnc2ccccc2c1	30.9*	1.0%	-25.1%	-35.0%	31.7*
O=C(c1cccc(NC2=NC3CS(=O)(=O)CC3S2)c1)N1CCN(c2cccc(Cl)c2)CC1 (stereo not drawn)	-1.5	-9.9%	12.9%	89.1%	2.0
SMILES	Cycloheximide cs	AmpC detergent	NS1 inh	AmpC no deterg	Shiga inhibitor
Cc1cc(C)c(C#N)c(SCC2COc3ccccc3O2)n1 (stereo not drawn)	21.0*	-0.4%	-11.8%	-25.1%	13.2
O=C(Nc1ccc(OC(F)(F)F)cc1)Nc1cccc([N+](=O)[O-])c1	18.4*	-5.7%	-28.6%	-29.9%	58.0*
O=c1oc(-c2cccs2)nc2scc(-c3cccs3)c12	13.6*	-13.6%	10.3%	-13.3%	11.2
c1ccc(-n2cnc3ccccc32)cc1	31.1	-4.2%	nt	-9.5%	55.9
COc1cccc(CNc2ncc(Br)cc2Br)c1O	65.6*	-11.0%	-11.9%	-14.9%	61.4*
O=C1c2ccccc2C(=O)N1CC(O)COc1ccc(Cl)cc1 (stereo not drawn)	18.5*	-0.7%	-6.0%	-11.0%	30.6
Cc1ccccc1NC(=O)N1CCCC(c2nc(-c3ccc(C(C)C)cc3)no2)C1 (stereo not drawn)	26.0*	-6.3%	?	11.6%	-1.0
CC(=O)Nc1ccc(OS(=O)(=O)c2ccc(Cl)cc2)cc1	11.8	-1.5%	-17.4%	-0.9%	39.6*
COc1ccc2c(c1OC)C(=O)OC2Nc1nc(-c2cccc([N+](=O)[O-])c2)cs1 (stereo not drawn)	56.9*	8.6%	-47.0%	-24.9%	42.9*
Nc1ccc(Cl)cc1C(=O)c1ccccc1	8.0	1.5%	nt	-27.6%	-5.5
CCc1nn(CC(=O)Nc2cccc(C(C)=O)c2)c(=O)c2cc3sccc3n12	nt	24.2%	nt	nt	nt
O=C(CC1CCCC1)Nc1ccc(Br)cc1	32.1*	-2.0%	-12.4%	-55.3%	75.7*
Cc1cccnc1NC(=O)c1ccc(S(=O)(=O)NCc2ccco2)cc1	nt	3.9%	nt	-6.7%	nt
Cc1cc2nc(-c3ccc(SCC(=O)NC(C)C)nc3)[nH]c2cc1C	45.2*	0.0%	nt	-49.8%	+
CCN(CC(=O)Nc1ccc(NC(C)=O)cc1)C(=O)CCCOc1ccc(C(C)(C)C)cc1	nt	-8.7%	nt	222.4%	nt
COc1ccccc1CCn1cnc2c3cc(C)ccc3n(C)c2c1=O	2.3	-5.7%	-2.3%	74.0%	15.6
COc1cccc(CNc2ccc(Br)cn2)c1O	43.4*	-1.1%	1.4%	-39.7%	71.7*
Nc1ccc(-c2nnc(-c3ccc(N)cc3)o2)cc1	48.4*	3.3%	-3.9%	-2.3%	72.6*
COc1ccc(NC(=O)CCSCCC(=O)Nc2ccc(OC)cc2OC)c(OC)c1	-1.1	-6.9%	14.5%	-17.1%	-3.0
COc1ccc(-c2nnc(SC)o2)c(OC)c1	21.1*	-7.3%	-7.6%	-5.9%	71.6*
Cc1ccc(NC(=O)c2cc(C)no2)cc1	59.4*	-5.2%	-5.2%	-13.1%	79.5*
CCCNC(=S)Nc1ccc(Br)cc1	16.0	-4.5%	14.4%	-13.0%	14.9
CC1Cc2nc(SCC(=O)NCC3CCCO3)n(Cc3ccccc3)c(=O)c2S1 (stereo not drawn)	13.0	2.1%	-3.8%	-2.6%	9.3
CCOc1ccc(N(CC(=O)NCc2ccc(F)cc2)C(=O)c2snc(C(N)=O)c2N)cc1	-2.7	-11.8%	9.4%	-19.1%	-7.2
COc1ccc(N=C(C)C2=C(O)c3ccccc3C2=O)cc1	58.1*	-5.7%	-9.1%	-22.7%	114.7*
O=C(c1ccc2c(c1)OCO2)N1CCN(c2ccccc2)CC1	8.4	-14.9%	?	-1.2%	44.1
Cc1nnc(N2C(=O)C(O)=C(C(=O)c3ccco3)C2c2ccc(C(C)C)cc2)s1 (stereo not drawn)	39.7*	-12.6%	23.6%	-45.5%	64.3*
COc1cc(C2NC(=O)NC(O)(C(F)(F)F)C2C(=O)c2cccs2)ccc1O (stereo not drawn)	33.5*	-1.1%	2.2%	-9.9%	87.0*
O=C(N/N=C/c1ccccc1F)c1csc2c1CCCC2	41.6*	7.7%	8.7%	-27.6%	79.0*
CCc1nnc(SCc2nc(-c3cccc(Cl)c3)oc2C)c2cc3sc(C)cc3n12	nt	19.3%	nt	nt	nt
